This is an account of results in PubChem BioAssay (Tox21).

The source made the active and inactive calls. The call rests on the fitted dose curve; in most records, active means well fitted curve in the direction sought with a large enough effect in the repeat runs; inconclusive means weak or mixed curves; inactive means flat fitted curve, though single readings scatter.

The test can be described thus: qHTS assay to test for compound auto fluorescence at 460 nm (blue) in HEK293 cell free culture (AID 720681). To be noted: cell-free medium, autofluorescence 405/460 nm (blue); series mostly up to 91.3 µM. The procedure, abridged: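 Compounds were added to cell-free DMEM with 10% FBS and fluorescence read directly. The blue channel used 405 nm excitation and 460 nm emission, with triamterene as the reference fluorophore.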
(In qHTS, concentration-response curves come from the screen itself.)
Turning to `[CH3][Sn]([CH3])([Cl])[Cl]`, the molecule was called inactive.

`O=C=Nc1ccc(Cl)cc1`: the outcome was inactive.

For `CCOP(=S)(OCC)SCn1nnc2ccccc2c1=O`, the molecule was called inactive.

Turning to `COP(=S)(Oc1cc(Cl)c(Br)cc1Cl)c1ccccc1` (stereo unspecified), the call was inactive.

Take `CC(C)(C)c1cc([N+](=O)[O-])cc([N+](=O)[O-])c1O`: the molecule was classed as inactive.

`CCCCC(O)(Cn1cncn1)c1ccc(Cl)cc1Cl` (stereo unspecified): the molecule was classed as inactive.

For `Clc1cccc2ccccc12`, the molecule was classed as inactive.

Turning to `Cl/C=C\C[N+]12CN3CN(CN(C3)C1)C2`, the molecule was called inactive.

Turning to `Clc1cc(C(Cl)(Cl)Cl)cnc1Cl`, the molecule was classed as inactive.

Take `O=C1C(=O)c2cccc3cccc1c23`: the call was inactive.

On to `CC1(C)CCC(Cc2ccc(Cl)cc2)C1(O)Cn1cncn1` (stereo unspecified), for which the molecule was classed as inactive.

On to `CO/N=C(/C(=O)OC)c1ccccc1COc1ccccc1C`, for which the result was inactive.

As for `O=C1c2ccccc2C(=O)C1C(=O)C(c1ccccc1)c1ccccc1`, the molecule was classed as inactive.

For the molecule `O=C1CN=C(c2ccccc2)c2cc(Cl)ccc2N1CC1CC1`, the molecule was called inactive.

As for `BrCC(Br)C1CCC(Br)C(Br)C1` (stereo unspecified), the molecule was classed as inactive.

As to `Cc1c(F)c(F)c(COC(=O)C2C(/C=C(\Cl)C(F)(F)F)C2(C)C)c(F)c1F` (stereo unspecified), the molecule was classed as inactive.

On to `COC(=O)C(Br)CBr` (stereo unspecified), for which the molecule was classed as inactive.

As to `CCOP(=S)(Oc1ccc([N+](=O)[O-])cc1)c1ccccc1` (stereo unspecified), the molecule was called inactive.

For `O=[N+]([O-])C(Br)(CO)CO`, the result was inactive.

As to `O=C(O)C(F)(F)C(F)(F)C(F)(F)C(F)(F)C(F)(F)C(F)(F)C(F)(F)C(F)(F)C(F)(F)F`, the molecule was classed as inactive.

In the case of `NS(=O)(=O)C(F)(F)C(F)(F)C(F)(F)C(F)(F)C(F)(F)C(F)(F)C(F)(F)C(F)(F)F`, the result was inactive.
